Experimental data published in PubChem BioAssay (NCATS).
Where “and” joins values, the source holds several entries; their conditions need not be identical. Identical values can stand only once. Results filed as inconclusive are left out. A number with no mark means an inactive call. Calls of active or inactive are those of the source. Calls follow the shape of the dose curve; as a rule, active = well fitted curve in the direction sought with a large enough effect; inconclusive = small, poorly fitted or top-dose-only effect, or another doubt; inactive = no such curve, though single readings can be large; an effect the other way counts as inactive or inconclusive.

Experiments:
[1] = target: Cellular tumor antigen p53 (Homo sapiens) (UniProt P04637); assay: Primary qHTS for small molecule compounds that upregulate eGFP-tagged delta133p53alpha (in N-terminal) cells. (AID 2060322); conditions: NCI-H358 eGFP-delta133p53alpha fluorescence, 24 h; activation: stronger effect = higher value; also: nearly all actives have a fitted effect of over 75% in size; also: potency is read from the fitted curve at half-maximal effect;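 as to activation: series mostly up to about 56 µM; 0% = DMSO vehicle and 100% = reference activator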
Procedure, shortened: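 NCI-H358 cells pre-induced 24 h with 10 ng/ml doxycycline to express N-terminal eGFP-delta133p53alpha, then dosed 24 h at 37C without doxycycline; fixed, Hoechst-stained, GFP intensity by laser scanning cytometry, normalized to DMSO (0%) and 57.5 uM 5-azacytidine (100%).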

[2] = target: Aldehyde dehydrogenase, mitochondrial (Homo sapiens) (UniProt P05091); assay: qHTS for Inhibitors of the Aldehyde Dehydrogenase Family (ALDH2) Primary screen (AID 2061308);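 also: plate controls were vehicle for no effect and reference inhibitor for full effect; nearly all actives have a fitted effect of over 55% in size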
[3] = target: Retinaldehyde dehydrogenase 3 (Homo sapiens) (UniProt P47895); assay: qHTS for Inhibitors of the Aldehyde Dehydrogenase Family (ALDH1A3) Primary screen (AID 2061315);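 also: plate controls were DMSO vehicle for no effect and reference inhibitor for full effect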
[4] = BET inhibitor-based combinations targeting novel dependencies in MECOM-rearranged (r) AML: MV-4-11 cell line (AID 2202233); also: nearly all actives have a fitted effect of over 45% in size; also: potency is read from the fitted curve at half-maximal effect
Procedure, shortened: (§1)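 Using pin-tool transfer, drugs were added in 11 doses to cells (500/well), incubated 48 hr, and assessed with CellTiter-Glo. Z-AUC is a mean-centring transformation applied separately to each screened line.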

[5] = BET inhibitor-based combinations targeting novel dependencies in MECOM-rearranged (r) AML: OCI-AML3 cell line (AID 2202232); conditions: Potency: OCI-AML3 viability; also: nearly all actives have a fitted effect of over 35% in size; also: potency is read from the fitted curve at half-maximal effect
Procedure, shortened: (§2)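 Viability of cells (500 per well) is scored by luminescent CellTiter-Glo at 48 hr post-dosing. Eleven-point titrations are normalized to DMSO and empty controls and reduced to AUC values.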

[6] = BET inhibitor-based combinations targeting novel dependencies in MECOM-rearranged (r) AML: HNT-34 cell line (AID 2202234); also: nearly all actives have a fitted effect of over 35% in size; also: potency is read from the fitted curve at half-maximal effect
Procedure, shortened: as §1

[7] = BET inhibitor-based combinations targeting novel dependencies in MECOM-rearranged (r) AML: UCSD-AML1 cell line (AID 2202235); also: nearly all actives have a fitted effect of over 40% in size; also: potency is read from the fitted curve at half-maximal effect
Procedure, shortened: as §1

[8] = BET inhibitor-based combinations targeting novel dependencies in MECOM-rearranged (r) AML: AML-191 cell line (AID 2202236; also: nearly all actives have a fitted effect of over 35% in size; also: potency is read from the fitted curve at half-maximal effect)
Procedure, shortened: as §2

[9] = BET inhibitor-based combinations targeting novel dependencies in MECOM-rearranged (r) AML: AML-194 cell line (AID 2202237; also: nearly all actives have a fitted effect of over 40% in size; also: potency is read from the fitted curve at half-maximal effect)
Procedure, shortened: as §2

Sequence of Cellular tumor antigen p53 (Homo sapiens) (P04637 whole entry, looked up): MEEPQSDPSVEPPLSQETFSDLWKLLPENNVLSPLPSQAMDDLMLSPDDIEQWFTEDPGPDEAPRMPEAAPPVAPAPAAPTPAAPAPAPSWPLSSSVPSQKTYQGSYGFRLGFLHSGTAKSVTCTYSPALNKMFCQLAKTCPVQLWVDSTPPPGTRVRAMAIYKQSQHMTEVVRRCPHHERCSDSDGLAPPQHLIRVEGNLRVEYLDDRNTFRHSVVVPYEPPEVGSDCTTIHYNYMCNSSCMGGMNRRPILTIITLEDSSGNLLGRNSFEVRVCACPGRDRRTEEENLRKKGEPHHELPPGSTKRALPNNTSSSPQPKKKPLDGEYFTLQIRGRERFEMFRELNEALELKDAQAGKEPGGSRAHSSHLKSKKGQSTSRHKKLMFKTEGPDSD

In the case of `Cc1cnc(CNC(=O)c2c(=O)c3ccc(N4CCCN(C)CC4)nc3n3c2sc2ccccc23)cn1`, the activation [1] is reported as 18.9% and -1.79%, the activity change, negative = inhibition [2] is reported as 8.69% [at 11.2 µM] and the activity change, negative = inhibition [3] is reported as 2.3% [at 11.2 µM]. The Potency [4] was 1.08 µM (active).
For `CCn1nc(C2CCN(C(=O)CCO)CC2)nc1-c1cnc(N)c(-c2nnc(C(C)(C)C)o2)n1`, the activation [1] was 6.33%, the Potency [2] was “inactive” and the Potency [3] was “inactive”. The Potency [5] was 1.18 µM (active), the Potency [6] was 16.6 µM (active) and the Potency [7] was 5.9 µM (active).
With `CN1CCN(c2ccc(OC(F)(F)F)c(Nc3ncc4c(n3)-c3c(c(C(N)=O)nn3CCO)CC4)c2)CC1` the activation [1] was 85.7%, the Potency [2] was “inactive” and the Potency [3] was “inactive”. The Potency [5] was 0.059 µM (active), the Potency [7] was 0.118 µM (active) and the Potency [8] was 0.132 µM (active). For the same compound, the Potency [9] was 0.332 µM (active).
With `C[C@@H](c1ccc2nccn2c1)n1nnc2ncc(-c3cnn(C)c3)nc21` the activation [1] was 2.86%, the Potency [2] was “inactive” and the Potency [3] was “inactive”. For the same compound, the Potency [5] was 13.2 µM (active), the Potency [8] was 20.9 µM (active) and the Potency [9] was “inactive”.
For `CNC(=O)c1ccc(C)c(-n2c(C)cc(OCc3ccc(F)cc3F)c(Br)c2=O)c1`, the activation [1] was 30.3% and -12.5%, the Potency [2] was “inactive” and the Potency [3] was “inactive”. The Potency [5] was “inactive”, the Potency [7] was “inactive” and the Potency [9] was “inactive”.
In the case of `CC(C)C[C@H](CO)Nc1nc(S[C@@H](C)c2ccccc2)nc2nc(N)sc12`, the activation [1] is reported as 5.67%, the Potency [2] is reported as “inactive” and the Potency [3] is reported as “inactive”. The Potency [5] was 26.3 µM (active), the Potency [4] was 26.3 µM (active) and the Potency [7] was “inactive”.
In the case of `Nc1ncnc2c1ncn2[C@@H]1O[C@H](CO)C[C@H]1O`, the Potency [1] is reported as 12 µM (active), the Potency [2] is reported as “inactive” and the Potency [3] is reported as “inactive”. For the same compound, the Potency [5] was “inactive”, the Potency [4] was “inactive” and the Potency [8] was “inactive”. For the same compound, the Potency [9] was “inactive”.
For `COc1cc(Nc2ncc3c(n2)-c2ccc(Cl)cc2C(c2c(F)cccc2OC)=NC3)ccc1C(=O)O`, the activation [1] was 85.9%, the Potency [2] was “inactive” and the Potency [3] was “inactive”. The Potency [4] was 0.0833 µM (active), the Potency [6] was 1.18 µM (active) and the Potency [7] was 0.059 µM (active).
In the case of `O=c1[nH]c([C@@H]2CCCN2)nc2c1oc1ccc(Cl)cc12`, the activation [1] is reported as -1%, the Potency [2] is reported as “inactive” and the Potency [3] is reported as “inactive”. The Potency [4] was 13.2 µM (active).
In the case of `O=C(O)c1ccc(Nc2ncc3c(n2)-c2ccc(Cl)cc2C(c2c(F)cccc2F)=NC3)cc1`, the activation [1] is reported as 139% and 6.25%, the Potency [2] is reported as “inactive” and the Potency [3] is reported as “inactive”. For the same compound, the Potency [4] was 0.934 µM (active).
With `Cc1ccn(-c2ccc(-c3ncco3)cc2)c(=O)c1-c1ccc2nc(N)ncc2c1` the activation [1] was 28.6%, the Potency [2] was “inactive” and the Potency [3] was “inactive”. The Potency [4] was 6.61 µM (active) and the Potency [6] was 0.372 µM (active).
With `CNC(=O)c1cccc2cc(Oc3ccnc4cc(OCC5(N)CC5)c(OC)cc34)ccc12` the activation [1] was 12.5%, the Potency [2] was “inactive” and the Potency [3] was “inactive”. The Potency [5] was 23.5 µM (active), the Potency [6] was 16.6 µM (active) and the Potency [7] was 18.6 µM (active). The Potency [8] was 20.9 µM (active) and the Potency [9] was 23.5 µM (active).
For `CC[C@@](C)(Nc1ccnc(-c2c[nH]c3ncccc23)n1)C(=O)NCC(F)(F)F`, the activation [1] was 18.8%, the Potency [2] was “inactive” and the Potency [3] was “inactive”. The Potency [4] was 14.8 µM (active) and the Potency [6] was 14.8 µM (active).
For `COc1cccc2c1c(O)c(C(=O)N(C)c1ccc(C(F)(F)F)cc1)c(=O)n2C`, the activation [1] was 10.1%, the Potency [2] was “inactive” and the Potency [3] was “inactive”. The Potency [5] was “inactive”, the Potency [4] was “inactive” and the Potency [7] was “inactive”. For the same compound, the Potency [8] was “inactive”.
In the case of `Cc1nc(N)ncc1-c1nc(N2CCOCC2)c2sc(C(C)(C)O)cc2n1`, the activation [1] is reported as 9.3%, the Potency [2] is reported as “inactive” and the Potency [3] is reported as “inactive”. The Potency [5] was 0.105 µM (active), the Potency [4] was 4.17 µM (active) and the Potency [7] was 1.32 µM (active).
With `Cc1ccc(Nc2nccc(N(C)c3ccc4c(C)n(C)nc4c3)n2)cc1S(N)(=O)=O` the activation [1] was 13% and -7.12% and -16.1%, the Potency [2] was “inactive” and the Potency [3] was “inactive”. The Potency [4] was 5.25 µM (active), the Potency [6] was 6.61 µM (active) and the Potency [7] was 18.6 µM (active). For the same compound, the Potency [8] was 18.6 µM (active) and the Potency [9] was 18.6 µM (active).
For `C[C@@H]1CCN(C(=O)N2CCCC2)C[C@@H]1N(C)c1ncnc2[nH]ccc12`, the activation [1] was -10.7%, the Potency [2] was “inactive” and the Potency [3] was “inactive”. For the same compound, the Potency [5] was “inactive”, the Potency [6] was 16.6 µM (active) and the Potency [7] was 0.934 µM (active).
With `O=C(NC[C@H](O)CN1CCc2ccccc2C1)c1ccnc(NC2CCC2)c1` the activation [1] was 4.33%, the Potency [2] was “inactive” and the Potency [3] was “inactive”. The Potency [5] was 0.0042 µM (active), the Potency [6] was “inactive” and the Potency [7] was “inactive”. The Potency [8] was “inactive”.
With `COc1nccc(-c2c(-c3ccc(F)cc3)ncn2C2CCNCC2)n1` the activation [1] was 2.68%, the Potency [2] was “inactive” and the Potency [3] was “inactive”. For the same compound, the Potency [5] was “inactive”, the Potency [4] was 20.9 µM (active) and the Potency [7] was 16.6 µM (active). For the same compound, the Potency [8] was 20.9 µM (active).
